# The full ranking holds about 8,300 sequences; the median of “log2 fold change of degron read counts, EGFP-low vs EGFP+ sorted cells (limma voom), compound-induced degradation” is about -1.1, and the highest 2% start at about 3.2. The entries come from a sample that favours the highest values as a whole.
# T1: CRBN, Q96SW2
# T1 chain: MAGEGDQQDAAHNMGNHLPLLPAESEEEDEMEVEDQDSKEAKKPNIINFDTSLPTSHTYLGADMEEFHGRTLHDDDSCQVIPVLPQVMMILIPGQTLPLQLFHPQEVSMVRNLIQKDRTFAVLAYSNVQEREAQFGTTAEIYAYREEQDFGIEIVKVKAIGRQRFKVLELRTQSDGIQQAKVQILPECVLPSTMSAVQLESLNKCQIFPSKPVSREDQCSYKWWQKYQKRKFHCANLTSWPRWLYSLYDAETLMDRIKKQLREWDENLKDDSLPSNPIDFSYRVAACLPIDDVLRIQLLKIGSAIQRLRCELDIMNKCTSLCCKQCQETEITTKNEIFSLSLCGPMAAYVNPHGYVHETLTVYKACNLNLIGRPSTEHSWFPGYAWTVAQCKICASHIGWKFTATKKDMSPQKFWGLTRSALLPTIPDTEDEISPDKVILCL
# B1: 46F_47F_49P_50I_52G_53R_54A_55F_67L_, Q9UKT9 (peptide)
# chain: FFCPICGRAFTQKGNLLRHIKL
# B2: 46F_47I_49P_50V_52G_53A_54Y_55F_67L_, Q9UKT9 (peptide)
# chain: FICPVCGAYFTQKGNLLRHIKL
# B3: 46F_47H_49E_50V_52G_53A_54W_55F_67L_, Q9UKT9 (peptide)
# chain: FHCEVCGAWFTQKGNLLRHIKL
# B4: 46L_47D_49E_50I_52G_53F_54I_55C_67L_, Q9UKT9 (peptide)
# chain: LDCEICGFICTQKGNLLRHIKL
# B5: 46L_47R_49P_50I_52G_53F_54D_55C_67L_, Q9UKT9 (peptide)
# chain: LRCPICGFDCTQKGNLLRHIKL
# B6: 46L_47R_49N_50Q_52G_53F_54A_55C_67L_, Q9UKT9 (peptide)
# chain: LRCNQCGFACTQKGNLLRHIKL
# B7: 46F_47W_49D_50Q_52G_53A_54Q_55F_67L_, Q9UKT9 (peptide)
# chain: FWCDQCGAQFTQKGNLLRHIKL
# B8: 46F_47C_49E_50I_52G_53H_54V_55F_67L_, Q9UKT9 (peptide)
# chain: FCCEICGHVFTQKGNLLRHIKL
# B9: 46F_47L_49P_50I_52G_53A_54A_55F_67L_, Q9UKT9 (peptide)
# chain: FLCPICGAAFTQKGNLLRHIKL
# B10: 46F_47A_49P_50I_52G_53A_54A_55F_67L_, Q9UKT9 (peptide)
# chain: FACPICGAAFTQKGNLLRHIKL
# B11: 46F_47C_49P_50I_52G_53A_54A_55F_67L_, Q9UKT9 (peptide)
# chain: FCCPICGAAFTQKGNLLRHIKL
# B12: 46F_47D_49P_50I_52G_53A_54A_55F_67L_, Q9UKT9 (peptide)
# chain: FDCPICGAAFTQKGNLLRHIKL
# B13: 46F_47T_49P_50I_52G_53A_54A_55F_67L_, Q9UKT9 (peptide)
# chain: FTCPICGAAFTQKGNLLRHIKL
# B14: 46F_47M_49P_50I_52G_53A_54A_55F_67L_, Q9UKT9 (peptide)
# chain: FMCPICGAAFTQKGNLLRHIKL
# B15: 46F_47I_49N_50V_52G_53A_54I_55F_67L_, Q9UKT9 (peptide)
# chain: FICNVCGAIFTQKGNLLRHIKL
# B16: 46F_47V_49N_50Q_52G_53R_54V_55F_67L_, Q9UKT9 (peptide)
# chain: FVCNQCGRVFTQKGNLLRHIKL
# B17: 46F_47L_49D_50V_52G_53A_54G_55F_67L_, Q9UKT9 (peptide)
# chain: FLCDVCGAGFTQKGNLLRHIKL
# B18: 46F_47M_49D_50I_52G_53A_54Q_55F_67L_, Q9UKT9 (peptide)
# chain: FMCDICGAQFTQKGNLLRHIKL
# B19: 46F_47N_49N_50Q_52G_53R_54F_55F_67L_, Q9UKT9 (peptide)
# chain: FNCNQCGRFFTQKGNLLRHIKL
# B20: 46F_47R_49P_50I_52G_53H_54I_55F_67L_, Q9UKT9 (peptide)
# chain: FRCPICGHIFTQKGNLLRHIKL
# B21: 46F_47L_49E_50I_52G_53H_54Q_55F_67L_, Q9UKT9 (peptide)
# chain: FLCEICGHQFTQKGNLLRHIKL
# B22: 46L_47K_49P_50I_52G_53F_54D_55C_67L_, Q9UKT9 (peptide)
# chain: LKCPICGFDCTQKGNLLRHIKL
# B23: 46F_47G_49E_50I_52G_53H_54G_55F_67L_, Q9UKT9 (peptide)
# chain: FGCEICGHGFTQKGNLLRHIKL
# B24: 46F_47L_49P_50I_52G_53R_54F_55F_67L_, Q9UKT9 (peptide)
# chain: FLCPICGRFFTQKGNLLRHIKL
# B25: 46F_47I_49P_50I_52G_53A_54S_55F_67L_, Q9UKT9 (peptide)
# chain: FICPICGASFTQKGNLLRHIKL
# B26: 46F_47A_49P_50I_52G_53A_54S_55F_67L_, Q9UKT9 (peptide)
# chain: FACPICGASFTQKGNLLRHIKL
# B27: 46F_47C_49P_50I_52G_53A_54S_55F_67L_, Q9UKT9 (peptide)
# chain: FCCPICGASFTQKGNLLRHIKL
# B28: 46F_47M_49P_50I_52G_53A_54S_55F_67L_, Q9UKT9 (peptide)
# chain: FMCPICGASFTQKGNLLRHIKL
# B29: 46F_47R_49P_50I_52G_53A_54S_55F_67L_, Q9UKT9 (peptide)
# chain: FRCPICGASFTQKGNLLRHIKL
# B30: 46F_47C_49N_50I_52G_53A_54S_55F_67L_, Q9UKT9 (peptide)
# chain: FCCNICGASFTQKGNLLRHIKL
# B31: 46F_47E_49P_50I_52G_53A_54S_55F_67L_, Q9UKT9 (peptide)
# chain: FECPICGASFTQKGNLLRHIKL
# B32: 46F_47V_49P_50I_52G_53A_54S_55F_67L_, Q9UKT9 (peptide)
# chain: FVCPICGASFTQKGNLLRHIKL
# B33: 46F_47S_49P_50I_52G_53A_54S_55F_67L_, Q9UKT9 (peptide)
# chain: FSCPICGASFTQKGNLLRHIKL
# B34: 46F_47E_49N_50I_52G_53A_54S_55F_67L_, Q9UKT9 (peptide)
# chain: FECNICGASFTQKGNLLRHIKL
# Target: T1, CRBN, Q96SW2
# Assay: log2 fold change of degron read counts, EGFP-low vs EGFP+ sorted cells (limma voom), compound-induced degradation; higher = more compound-induced degradation of the degron-EGFP fusion; degrons are variants of IKZF1/3 zinc finger 2; compound dose not given here
# Settings: Jurkat, 18 h
# [1] = compound: compound 19 (5-tert-butyl-thalidomide)
# [2] = compound: compound 22 (5-morpholino-thalidomide)
# [3] = compound: compound 33 (diphenyl IMiD analogue)
# 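Also: pooled lentiviral library of zinc finger degron-EGFP fusions in mCherry-positive Jurkat cells, FACS-sorted after compound exposure, with degron abundance counted by next-generation sequencing.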
Sequence,log2 fold change of degron read counts [1],log2 fold change of degron read counts [2],log2 fold change of degron read counts [3],log2 fold change of degron read counts (compound: thalidomide)
B1,-0.764,-1.23,-0.0789,-1.31
B2,-0.575,1.65,1.98,1.66
B3,-1.47,-1.81,-0.825,-1.89
B4,-0.803,-0.92,-0.72,-0.457
B5,-1.49,-1.07,0.189,0.67
B6,-1.46,-1.7,-0.712,-0.94
B7,0.249,2.32,-0.8,-1.65
B8,-2.85,-3.23,-2.09,-2.16
B9,1.31,0.494,1.82,1.59
B10,3.73,2.93,1.69,1.69
B11,3.34,2.84,2.48,2.21
B12,2.39,0.645,1.79,2.2
B13,2.48,2.97,2.48,2.67
B14,2.31,2.47,2.94,2.32
B15,-2.95,-2.03,0.29,-1.36
B16,-2.6,-2.87,-2.56,-2.9
B17,-0.0363,-1.56,-0.558,-1.42

Sequence,log2 fold change of degron read counts [1],log2 fold change of degron read counts [2],log2 fold change of degron read counts [3],log2 fold change of degron read counts (compound: thalidomide)
B18,-1.1,-0.152,2.21,-0.153
B19,-1.77,-2.76,-1.9,-1.6
B20,-2.22,-2.81,-1.62,-1.42
B21,-3.24,-3.62,-3.53,-2.18
B22,-1.99,-1.82,-1.08,-0.789
B23,-2.33,-2.62,-2.89,-2.42
B24,-1.24,-1.32,0.143,0.16
B25,-0.0282,2.87,1.99,2.6
B26,3.73,2.44,1.48,1.61
B27,3.32,2.71,2.44,2.37
B28,1.54,2.45,2.91,2.41
B29,1.96,1.71,1.79,1.78
B30,1.56,1.91,1.76,1.41
B31,2.15,-0.116,2.38,3.32
B32,0.995,2.78,2.19,3.08
B33,3.35,2.78,2.17,2.01
B34,-0.173,-1.42,0.849,1.86

# Reference: the supplement of paper PMC12645437, “Orthogonal IMiD-Degron Pairs Induce Selective Protein Degradation in Cells” (ACS Chemical Biology, 2025)
